The nature of assay [1]: qHTS assay to identify small molecule agonists of the TGF-beta/Smad signaling pathway - cell viability counter screen (AID 1346829). Note: top concentration of the series differs between compounds; nearly all actives have a fitted effect of over 45% in size. An outline of the steps: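 Tox21 qHTS format: SBE-bla HEK 293T cells treated with DMSO-dissolved compounds for 5 hr; CellTiter-Glo luminescence after 30 min at room temperature.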
On the technique in general: In qHTS, concentration-response curves come from the screen itself.

The nature of assay [2]: qHTS assay to identify small molecule agonists of the TGF-beta/Smad signaling pathway (AID 1346859; active = well fitted activation curve with a large enough effect in the signal ratio in the repeat runs, not every such curve was filed as active; the % refers to the signal ratio; note: series mostly up to about 77 µM). Summed up: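 Beta-lactamase reporter activity downstream of Smad binding elements was measured in stably transfected HEK 293T cells; compounds were incubated for 5 hr, substrate for 2 hr at room temperature.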
Assay [3] can be described thus: Human pregnane X receptor (PXR) small molecule agonists, qHTS cell viability counter screen (AID 1346977). Note: nearly all actives have a fitted effect of over 50% in size. An outline of the steps: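 After a 5hr pre-incubation, PXR-Luc HepG2 cells received compounds plus positive control in DMSO and were kept 24hr at 37C. Cell viability was quantified by fluorescence from CellTiter-Fluor added for the final hour.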
A short description of assay [4]: Caspase-3/7 induction in HepG2 cells by small molecules, qHTS assay (AID 1346978). Note: nearly all actives have a fitted effect of over 15% in size. An outline of the steps: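 Wild-type HepG2 cells, 2,000/well, settled 5 hr at 37 C and 5% CO2, then compound-treated for 17 hr; caspase-3/7 activity read by luminescent Caspase-Glo 3/7 after 30 min at room temperature.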
The nature of assay [5]: Caspase-3/7 induction in CHO-K1 cells by small molecules, qHTS cell viability counter screen (AID 1346979). Note: nearly all actives have a fitted effect of over 35% in size. Summed up: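 Multiplexed with Caspase-Glo 3/7 in CHO-K1 cells, this counter screen added CellTiter-Fluor after 16hr of compound exposure and recorded fluorescence 1hr later.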
Assay [6] is described as follows: Caspase-3/7 induction in CHO-K1 cells by small molecules, qHTS assay (AID 1346980). Note: nearly all actives have a fitted effect of over 15% in size. An outline of the steps: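 Wild-type CHO-K1 cells exposed to compounds for 17hr at 37 C, 5% CO2. Caspase-3/7 activity then measured by Caspase-Glo 3/7 luminescence after 30min at room temperature.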
Assay [7] in a line: Caspase-3/7 induction in HepG2 cells by small molecules, qHTS cell viability counter screen (AID 1346981). Note: series mostly up to about 92 µM; nearly all actives have a fitted effect of over 30% in size. Summed up:
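CellTiter-Fluor fluorescence measured viability in the same wells used for Caspase-Glo 3/7. HepG2 (wild type) at 2,000 cells/well were pre-incubated 5 hr, dosed, and given reagent at 16 hr, with 1 hr further at 37C.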

Assay [8] concerns the target Nuclear receptor subfamily 1 group I member 2 (Homo sapiens) (UniProt O75469). Kind of assay: Human pregnane X receptor (PXR) small molecule agonists, qHTS assay (AID 1346982). Note: nearly all actives have a fitted effect of over 35% in size. Note: potency is the fitted concentration of half-maximal effect. Summed up: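 Agonist mode: luminescence from ONE-Glo after 24 h compound exposure at 37C in HepG2 cells carrying hPXR-responsive CYP3A4 luciferase, plated in charcoal-stripped serum medium 5 h beforehand.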

Assay [9] concerns the target Cytochrome P450 2D6 (Homo sapiens) (UniProt P10635). Kind of assay: Cytochrome P450 Family 2 Subfamily D Member 6 (CYP2D6) small molecule antagonists: luciferase reporter qHTS assay (AID 1671196). Note: nearly all actives have a fitted effect of over 50% in size. Note: potency is the fitted concentration of half-maximal effect. Summed up: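 CYP2D6 activity was followed as luminescence from its luciferin product after a 1 h NADPH-driven reaction at room temperature. Enzyme-substrate mix and compound were pre-incubated for 10 min, and the signal was read 20 min after adding detection reagent.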

For assay [10], the target named is Cytochrome P450 2C19 (Homo sapiens) (UniProt P33261). Kind of assay: Cytochrome P450 Family 2 Subfamily C Member 19 (CYP2C19) small molecule antagonists: luciferase reporter qHTS assay (AID 1671197). Note: series mostly up to about 120 µM; nearly all actives have a fitted effect of over 65% in size. An outline of the steps:
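Relative luminescence units recorded 20 min after the detection reagent stopped a 1 h, 37C CYP2C19 reaction on proluciferin substrate, which was started by NADPH regeneration following 10 min room-temperature compound preincubation; ketoconazole positive control.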
Background: Reporter assays use an easily measured gene product as a stand-in for the process of interest.

The target in assay [11] is Cytochrome P450 2C9 (Homo sapiens) (UniProt P11712). The experiment in a line: Cytochrome P450 Family 2 Subfamily C Member 9 (CYP2C9) small molecule antagonists: luciferase reporter qHTS assay (AID 1671198). Note: nearly all actives have a fitted effect of over 50% in size. Note: potency is the fitted concentration of half-maximal effect. Summed up: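 P450-Glo proluciferin substrate with CYP2C9 enzyme; 10 min RT preincubation, then NADPH regeneration 1 h at 37C; luciferin detection reagent 20 min RT, luminescence in relative luminescence units.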
Sequence of Cytochrome P450 2C9 (Homo sapiens) (P11712 whole entry, looked up): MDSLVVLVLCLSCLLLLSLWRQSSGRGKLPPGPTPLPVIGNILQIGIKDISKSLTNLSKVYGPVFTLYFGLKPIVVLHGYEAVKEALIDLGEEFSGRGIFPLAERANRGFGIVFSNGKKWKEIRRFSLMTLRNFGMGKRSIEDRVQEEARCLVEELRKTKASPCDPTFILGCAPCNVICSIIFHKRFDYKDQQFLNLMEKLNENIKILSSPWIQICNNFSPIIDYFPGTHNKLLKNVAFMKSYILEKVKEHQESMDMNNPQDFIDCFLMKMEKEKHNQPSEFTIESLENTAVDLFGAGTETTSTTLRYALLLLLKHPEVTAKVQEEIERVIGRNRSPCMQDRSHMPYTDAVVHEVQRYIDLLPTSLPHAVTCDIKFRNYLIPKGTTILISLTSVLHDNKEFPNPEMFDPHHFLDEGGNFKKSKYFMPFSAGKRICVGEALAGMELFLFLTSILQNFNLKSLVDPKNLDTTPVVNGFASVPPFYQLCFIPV

Assay [12] deals with Voltage-gated inwardly rectifying potassium channel KCNH2 (Homo sapiens) (UniProt Q12809). The experiment in a line: Human Ether-a-go-go-Related Gene (hERG) channel small molecule antagonists: fluorescence cell-based qHTS assay (AID 1671200).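 Note: hERG-expressing U2OS cells given a thallium stimulus after FluxOR II dye loading; series mostly up to about 77 µM; nearly all actives have a fitted effect of over 50% in size.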 An outline of the steps:
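Cell line hERG-U2OS; dye FluxOR II, 1 h RT dark; Tl+ stimulus; ex 480/em 540 nm, read each second for 2 min.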

Assay [13] concerns the target Cytochrome P450 3A4 (Homo sapiens) (UniProt P08684). The experiment in a line: Cytochrome P450 Family 3 Subfamily A Member 4 (CYP3A4) small molecule antagonists: luciferase reporter qHTS assay (AID 1671201). Note: nearly all actives have a fitted effect of over 50% in size. Note: potency is the fitted concentration of half-maximal effect. An outline of the steps: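 Room-temperature assay throughout: 10 min compound–enzyme/substrate preincubation, 1 h reaction after NADPH regeneration solution, 20 min detection. Luciferin formed from proluciferin substrate is quantified by luminescence.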

The target of assay [14] is Thyrotropin-releasing hormone receptor (Homo sapiens) (UniProt P34981). The experiment in a line: qHTS assay to identify small molecule agonists of the thyrotropin-releasing hormone receptor (TRHR) signaling pathway (AID 1346891; calls by dose curve;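 note: HEK293 cells expressing TRHR with calcium dye readout; series mostly up to about 58 µM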). An outline of the steps: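 Overnight-plated (18 h, 37 °C, 5% CO2) TRHR-Hek293 cells; 2 h calcium dye at 37 °C; compound in DMSO; 3-min kinetic fluorescence read.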
Sequence of Thyrotropin-releasing hormone receptor (Homo sapiens) (P34981 whole entry, looked up): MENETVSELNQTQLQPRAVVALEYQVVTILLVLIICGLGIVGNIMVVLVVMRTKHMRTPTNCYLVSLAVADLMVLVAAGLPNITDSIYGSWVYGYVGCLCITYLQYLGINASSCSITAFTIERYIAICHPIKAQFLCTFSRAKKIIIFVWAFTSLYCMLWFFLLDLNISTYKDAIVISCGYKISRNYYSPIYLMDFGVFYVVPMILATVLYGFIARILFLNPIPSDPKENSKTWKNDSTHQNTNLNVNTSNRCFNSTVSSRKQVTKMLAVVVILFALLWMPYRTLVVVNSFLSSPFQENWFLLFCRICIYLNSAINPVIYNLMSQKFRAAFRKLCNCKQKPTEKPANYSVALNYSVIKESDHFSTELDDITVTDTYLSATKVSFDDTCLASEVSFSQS

Assay [15] concerns the target Cytochrome P450 1A2 (Homo sapiens) (UniProt P05177). The experiment in a line: Cytochrome P450 Family 1 Subfamily A Member 2 (CYP1A2) small molecule antagonists: luciferase reporter qHTS assay (AID 1671199). Note: nearly all actives have a fitted effect of over 50% in size. Note: potency is the fitted concentration of half-maximal effect. An outline of the steps: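 Luminescence from luciferin formed by CYP1A2 from a proluciferin substrate, read 20 min after detection reagent. Compound was pre-incubated 10 min with enzyme-substrate, and reaction started with NADPH regeneration solution for 1 h at room temperature; furafylline control.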

In assay [16] the target is Nuclear receptor subfamily 1 group I member 2 (Rattus norvegicus) (UniProt Q9R1A7). The experiment in a line: Rat pregnane X receptor (rPXR) activation by small molecules, qHTS assay (AID 1346983). Note: nearly all actives have a fitted effect of over 20% in size. As to conditions: rPXR luciferase reporter cells, One-Glo luminescence, 24 h; hits give high values. An outline of the steps:
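Cell-based rPXR activation assay: rPXR cells, 2,000 per well, rested 5hr at 37 C, then exposed to compounds in DMSO for 24 hr at 37 C. Luciferase activity read by One-Glo luminescence after 30 min at room temperature.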

Assay [17] concerns the target Nuclear receptor subfamily 1 group I member 2 (Homo sapiens) (UniProt O75469). Kind of assay: CYP3A4 induction through human pregnane X receptor (PXR) by small molecules, qHTS assay (AID 1346984). Note: nearly all actives have a fitted effect of over 40% in size. An outline of the steps:
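Read-out is luminescence after One-Glo addition, following a 3 hr, 37C incubation with Luciferin-IPA CYP3A4 substrate (3uM final). Before that, compounds were on DPX-2 cells (HepG2 co-transfected with PXR element plus CYP3A4-promoter luciferase) for 24 hr at 37C.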

Assay [18] has the same target. Kind of assay: Human pregnane X receptor (PXR) activation by small molecules, qHTS assay (AID 1346985). Note: nearly all actives have a fitted effect of over 40% in size. Summed up:
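DPX-2 cells (HepG2 co-transfected with a PXR response element and a CYP3A4-promoter luciferase construct) were seeded at 2,000 per well, rested 5 hr at 37C, then exposed to DMSO-dissolved compounds for 24 hr. Activation was read as luciferase luminescence.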

Unmarked numbers belong to inactive results. Results filed as inconclusive are left out. The source made the active and inactive calls. Unless noted, calls come from the whole dose curve; as a rule, active = well fitted curve in the direction sought with a large enough effect in the repeat runs; inconclusive = weak or mixed curves; inactive = no such curve, though single readings can be large; an effect the other way counts as inactive or inconclusive.
% is set by controls: 0 for no effect and ±100 for the full control effect.

Sequence of Cytochrome P450 2D6 (Homo sapiens) (P10635 whole entry, looked up): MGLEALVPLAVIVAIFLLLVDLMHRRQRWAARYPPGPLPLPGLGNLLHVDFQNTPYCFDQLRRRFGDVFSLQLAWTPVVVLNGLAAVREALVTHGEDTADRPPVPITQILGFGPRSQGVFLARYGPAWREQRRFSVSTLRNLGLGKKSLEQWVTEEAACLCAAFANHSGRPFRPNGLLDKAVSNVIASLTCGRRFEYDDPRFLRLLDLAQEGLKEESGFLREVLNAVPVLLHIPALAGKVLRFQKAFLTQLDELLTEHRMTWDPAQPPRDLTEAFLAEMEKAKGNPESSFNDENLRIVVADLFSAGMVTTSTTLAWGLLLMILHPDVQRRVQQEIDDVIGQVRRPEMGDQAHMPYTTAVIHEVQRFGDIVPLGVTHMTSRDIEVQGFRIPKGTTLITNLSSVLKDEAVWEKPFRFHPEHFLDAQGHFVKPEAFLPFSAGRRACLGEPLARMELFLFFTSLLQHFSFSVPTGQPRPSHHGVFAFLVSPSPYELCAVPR
Sequence of Cytochrome P450 1A2 (Homo sapiens) (P05177 whole entry, looked up): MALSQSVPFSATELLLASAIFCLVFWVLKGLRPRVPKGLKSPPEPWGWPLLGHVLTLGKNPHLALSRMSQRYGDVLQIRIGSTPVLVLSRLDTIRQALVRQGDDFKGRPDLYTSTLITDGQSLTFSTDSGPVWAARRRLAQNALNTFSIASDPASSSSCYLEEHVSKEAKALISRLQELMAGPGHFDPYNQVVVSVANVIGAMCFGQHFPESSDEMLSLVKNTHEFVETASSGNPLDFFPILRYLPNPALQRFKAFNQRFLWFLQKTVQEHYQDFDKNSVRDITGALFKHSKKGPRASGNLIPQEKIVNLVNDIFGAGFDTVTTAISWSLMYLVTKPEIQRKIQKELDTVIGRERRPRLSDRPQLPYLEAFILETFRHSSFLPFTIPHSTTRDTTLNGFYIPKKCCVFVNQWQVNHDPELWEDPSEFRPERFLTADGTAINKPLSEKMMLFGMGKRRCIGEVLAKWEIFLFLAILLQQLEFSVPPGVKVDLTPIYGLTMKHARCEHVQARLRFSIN
Sequence of Nuclear receptor subfamily 1 group I member 2 (Homo sapiens) (O75469 whole entry, looked up): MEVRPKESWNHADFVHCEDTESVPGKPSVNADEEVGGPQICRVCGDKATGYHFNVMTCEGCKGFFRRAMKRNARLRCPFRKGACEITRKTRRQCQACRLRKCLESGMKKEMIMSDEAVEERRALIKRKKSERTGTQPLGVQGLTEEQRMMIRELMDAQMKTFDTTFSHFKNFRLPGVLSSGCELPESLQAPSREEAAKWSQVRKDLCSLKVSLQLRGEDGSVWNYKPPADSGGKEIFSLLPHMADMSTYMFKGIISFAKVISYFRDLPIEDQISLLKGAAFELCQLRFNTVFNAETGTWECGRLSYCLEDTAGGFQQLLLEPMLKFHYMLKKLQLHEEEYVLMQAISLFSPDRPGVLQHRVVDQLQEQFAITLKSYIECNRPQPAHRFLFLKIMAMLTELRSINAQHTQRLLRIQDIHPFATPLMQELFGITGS
Sequence of Cytochrome P450 2C19 (Homo sapiens) (P33261 whole entry, looked up): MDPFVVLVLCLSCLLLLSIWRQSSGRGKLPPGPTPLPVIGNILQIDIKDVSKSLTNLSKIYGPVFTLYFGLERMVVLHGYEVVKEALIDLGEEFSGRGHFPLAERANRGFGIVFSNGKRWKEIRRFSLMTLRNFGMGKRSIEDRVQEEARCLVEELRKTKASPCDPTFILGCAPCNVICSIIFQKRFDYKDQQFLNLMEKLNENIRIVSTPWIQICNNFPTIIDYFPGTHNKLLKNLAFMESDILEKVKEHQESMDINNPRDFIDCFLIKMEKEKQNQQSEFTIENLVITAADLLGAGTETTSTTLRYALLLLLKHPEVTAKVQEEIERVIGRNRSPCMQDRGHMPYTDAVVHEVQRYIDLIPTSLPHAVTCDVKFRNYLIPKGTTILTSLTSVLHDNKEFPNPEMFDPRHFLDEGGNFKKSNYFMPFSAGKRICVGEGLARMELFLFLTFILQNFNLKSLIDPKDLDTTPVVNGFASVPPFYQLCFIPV
Sequence of Cytochrome P450 3A4 (Homo sapiens) (P08684 whole entry, looked up): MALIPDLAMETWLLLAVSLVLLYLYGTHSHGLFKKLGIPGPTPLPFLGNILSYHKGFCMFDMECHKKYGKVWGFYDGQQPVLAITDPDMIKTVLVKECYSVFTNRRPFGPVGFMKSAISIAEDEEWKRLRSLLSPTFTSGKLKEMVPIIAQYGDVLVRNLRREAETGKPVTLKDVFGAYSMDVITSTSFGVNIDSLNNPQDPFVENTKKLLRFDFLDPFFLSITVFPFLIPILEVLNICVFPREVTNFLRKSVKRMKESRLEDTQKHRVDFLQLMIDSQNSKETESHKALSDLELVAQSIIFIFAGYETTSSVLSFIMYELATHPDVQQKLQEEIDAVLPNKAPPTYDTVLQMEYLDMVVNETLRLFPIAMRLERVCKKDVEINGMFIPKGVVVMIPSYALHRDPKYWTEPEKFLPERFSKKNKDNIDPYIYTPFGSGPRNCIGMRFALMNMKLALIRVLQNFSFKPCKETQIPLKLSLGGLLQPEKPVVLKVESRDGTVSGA
Sequence of Voltage-gated inwardly rectifying potassium channel KCNH2 (Homo sapiens) (Q12809 whole entry, looked up): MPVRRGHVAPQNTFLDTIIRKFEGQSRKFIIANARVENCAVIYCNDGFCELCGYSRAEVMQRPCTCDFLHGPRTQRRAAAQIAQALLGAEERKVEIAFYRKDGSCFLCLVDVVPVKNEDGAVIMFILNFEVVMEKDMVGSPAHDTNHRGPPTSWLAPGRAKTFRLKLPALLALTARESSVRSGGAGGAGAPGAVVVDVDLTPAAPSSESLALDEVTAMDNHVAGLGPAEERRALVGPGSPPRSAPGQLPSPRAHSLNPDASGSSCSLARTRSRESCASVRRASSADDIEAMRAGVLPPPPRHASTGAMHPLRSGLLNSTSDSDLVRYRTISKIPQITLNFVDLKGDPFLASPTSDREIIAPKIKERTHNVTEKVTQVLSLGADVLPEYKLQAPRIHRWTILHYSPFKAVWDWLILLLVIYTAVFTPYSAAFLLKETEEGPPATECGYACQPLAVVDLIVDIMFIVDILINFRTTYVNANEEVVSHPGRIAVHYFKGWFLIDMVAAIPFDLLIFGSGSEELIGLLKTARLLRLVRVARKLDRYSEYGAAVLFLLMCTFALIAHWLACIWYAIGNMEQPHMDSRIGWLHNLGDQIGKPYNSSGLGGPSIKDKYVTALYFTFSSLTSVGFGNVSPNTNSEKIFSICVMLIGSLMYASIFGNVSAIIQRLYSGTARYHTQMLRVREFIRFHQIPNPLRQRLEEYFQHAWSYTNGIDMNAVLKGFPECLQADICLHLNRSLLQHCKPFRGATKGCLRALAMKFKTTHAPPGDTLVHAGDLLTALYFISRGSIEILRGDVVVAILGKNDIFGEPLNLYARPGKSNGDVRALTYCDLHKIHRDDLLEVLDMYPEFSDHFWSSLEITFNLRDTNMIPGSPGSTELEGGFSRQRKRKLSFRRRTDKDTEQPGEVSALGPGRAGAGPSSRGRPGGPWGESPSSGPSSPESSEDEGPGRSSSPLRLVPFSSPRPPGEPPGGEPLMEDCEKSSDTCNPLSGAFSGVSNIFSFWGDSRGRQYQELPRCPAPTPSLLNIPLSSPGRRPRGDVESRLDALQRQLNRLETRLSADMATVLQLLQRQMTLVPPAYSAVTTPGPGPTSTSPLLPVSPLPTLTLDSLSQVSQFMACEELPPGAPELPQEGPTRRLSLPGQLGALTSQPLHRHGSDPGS
Sequence of Nuclear receptor subfamily 1 group I member 2 (Rattus norvegicus) (Q9R1A7 whole entry, looked up): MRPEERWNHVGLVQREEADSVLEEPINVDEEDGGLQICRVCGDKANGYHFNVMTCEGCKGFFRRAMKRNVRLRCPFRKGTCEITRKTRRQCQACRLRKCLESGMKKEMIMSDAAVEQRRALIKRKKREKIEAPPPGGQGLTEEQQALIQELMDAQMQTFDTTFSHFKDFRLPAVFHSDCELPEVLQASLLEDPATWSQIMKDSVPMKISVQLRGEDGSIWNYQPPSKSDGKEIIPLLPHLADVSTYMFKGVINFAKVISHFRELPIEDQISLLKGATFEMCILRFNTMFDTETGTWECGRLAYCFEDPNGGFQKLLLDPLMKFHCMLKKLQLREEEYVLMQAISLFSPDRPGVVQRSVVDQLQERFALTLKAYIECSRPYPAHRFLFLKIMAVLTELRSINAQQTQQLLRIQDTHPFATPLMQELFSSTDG

Turning to `CC1CC(=O)CC(C)(C)C1` (configuration not stated), the compound was called inactive in assay [1], in assay [2], in assay [3], in assay [4], in assay [6] and in assay [7]. Also, the Potency result in [5], in assay [8], in [9], in assay [10], in assay [11] and in assay [12] was “inactive” throughout. The Potency entry in [13] is “inactive”.
Consider `CN(C)CCCCl`, for which the result in assay [1], in assay [2], in assay [14], in [4], in [6] and in assay [7] was inactive. Further, the Potency entry in [5], in assay [8], in assay [9], in [10], in [11] and in [15] was “inactive” in each case. Also, the Potency entry in assay [12] and in assay [13] was “inactive” each time.
With `CC(C)OC(=O)OCOP(=O)(CO[C@H](C)Cn1cnc2c(N)ncnc21)OCOC(=O)OC(C)C`, the result in [1], in assay [2], in [3], in [4], in assay [6] and in [7] was inactive. The Potency result in assay [5], in assay [8], in assay [17], in assay [18], in assay [9] and in assay [10] was “inactive” in each case. In addition, the Potency result in assay [15] and in assay [12] was “inactive” in each case. Besides, in assay [16], the max activation was -6.83%.
On to `CCCCCCCCCOC(=O)CCCCC(=O)OCCCCCCC`, for which the outcome in assay [1], in assay [2], in [14], in [4], in [6] and in assay [7] was inactive. Also, the Potency result in [5], in assay [8], in assay [9], in assay [10], in assay [11] and in assay [12] was “inactive” each time. The Potency result in assay [13] is “inactive”.
For the compound `CCC(C)OC(C)CC` (configuration not stated), the compound was classed as inactive in assay [1], in assay [2], in [3], in assay [4], in [6] and in assay [7]. For the same compound, the Potency result in assay [5], in assay [8], in assay [10], in [11], in assay [15] and in [12] was “inactive” in each case. Also, the Potency result in assay [13] is “inactive”.
`CC(C)[C@H]1CC[C@H](C)C[C@@H]1O`: the result in assay [1], in assay [2], in [3], in assay [4], in [6] and in [7] was inactive. Also, the Potency entry in [5], in assay [9], in assay [10], in assay [11], in [15] and in assay [12] was “inactive” in each case. Also, in assay [13], the Potency entry was “inactive”. In addition, the Potency in assay [8] is 55.4 µM (active).
Turning to `Cc1cc(-c2ccccc2)nnc1NCCN1CCOCC1`, the result in [1], in [2], in assay [3], in assay [4], in assay [6] and in assay [7] was inactive. Moreover, the Potency result in assay [5], in assay [8], in assay [10], in assay [15] and in assay [12] was “inactive” throughout. The Potency in assay [9] is 8.71 µM (active).
Turning to `CCCCCCCCCOC(=O)c1ccccc1C(=O)OCCCCCCCCC`, the call in assay [1], in [2], in [14], in assay [3], in [4] and in [6] was inactive. Also, the call in [7] was inactive. Besides, the Potency result in assay [5] and in assay [12] was “inactive” each time. In addition, the Potency in assay [8] was 19.3 µM (active); in assay [11], 39.8 µM (active); in assay [15], 35.5 µM (active); in [13], 7.95 µM (active).
Turning to `C[C@@H](O)C(=O)O`, the outcome in [1], in [2], in assay [14], in assay [4], in assay [6] and in assay [7] was inactive. Further, the Potency result in assay [5], in assay [8], in assay [11], in assay [15] and in assay [13] was “inactive” throughout.
As to `C=C(C)C1CC=C(C)C(=O)C1` (configuration not stated), the result in assay [1], in assay [2], in [3], in assay [4], in assay [6] and in [7] was inactive. Besides, the Potency entry in [5], in assay [8], in assay [9], in assay [10], in assay [11] and in assay [15] was “inactive” throughout. Moreover, the Potency entry in [12] and in [13] was “inactive” throughout.

(Values after PubChem BioAssay (Tox21).)
